Rows were chosen to be rich in hits. Some 3.8% of all compounds tested hit in one or more screens of this group.
NTR1 agonist – agonists of human neurotensin receptor NTR1. NTR1-U2OS beta-arrestin-GFP spot imaging, agonist mode. activation, % at 20 µM. AID 493036. hit rate 0.17% among 330,000;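 active means activation at or above 40% of the spot to cytoplasm intensity ratio, with at least 20 cells analyzed; inconclusive means wells under 20 cells, flagged as cytotoxic or low count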;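 further: 0% = DMSO without peptide and 100% = 100 nM NTR1 peptide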
Target sequence (P30989 whole entry, looked up): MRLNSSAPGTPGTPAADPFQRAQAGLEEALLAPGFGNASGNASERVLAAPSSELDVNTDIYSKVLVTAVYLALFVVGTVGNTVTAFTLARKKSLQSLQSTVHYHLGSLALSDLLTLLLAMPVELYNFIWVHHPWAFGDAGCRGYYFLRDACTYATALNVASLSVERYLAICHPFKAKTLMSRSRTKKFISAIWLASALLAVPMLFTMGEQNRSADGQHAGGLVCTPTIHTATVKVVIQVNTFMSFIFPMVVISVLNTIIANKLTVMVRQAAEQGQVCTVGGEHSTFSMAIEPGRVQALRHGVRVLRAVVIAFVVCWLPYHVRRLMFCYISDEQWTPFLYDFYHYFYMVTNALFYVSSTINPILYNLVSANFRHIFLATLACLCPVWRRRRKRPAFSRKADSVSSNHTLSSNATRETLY
Jurkat NFkB inh – inhibitors of the PMA/ionomycin-induced NF-kB reporter in Jurkat cells | AID 435003 | inhibition, % at 4 µM | PMA/ionomycin-induced NF-kB luciferase reporter, luminescence | hit rate 0.53% among 330,000; in the data active means inhibition above about 50%
Beta cell apopt – blocks beta cell apoptosis. INS-1E cytokine-induced death, ATP luminescence, 48 h; percent of positive-control rescue, neutral wells zero. protection from apoptosis, % (concentration not given with the values). hit rate 0.8% among 300,000. AID 435005;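 active means Every replicate reaches about 75%, or at least half do and their mean reaches it too, limit read from the data; inconclusive means At least half of replicates reach the limit but their mean does not; inactive means Under half of replicates reach the limit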;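 further: 0% = cytokine-treated negative control wells and 100% = positive control rescue; higher means more ATP so stronger rescue from cytokine killing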
Bfl-1 A1 inh – inhibitors of the anti-apoptotic protein A1, read as caspase activation | MEF A1-2A-BIM cells, Caspase-Glo 3/7 luminescence, 3 h; percent of clofoctol response, vehicle zero | caspase activation, % (concentration not given with the values) | AID 2462 | hit rate 0.066% among 330,000;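 active means over half of replicate activation scores above 10%, or exactly half above 10 with the replicate mean above 10; inconclusive means replicate mean below 10 yet half the replicates above 10; inactive means over half of replicates below 10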
Mdm2 MdmX PPI – inhibitors of human Mdm2/MdmX interaction. hit rate 3% among 330,000. O15151+Q00987. SaOS-2 split-luciferase Mdm2/MdmX complementation, luminescence. AID 485346. inhibition, % at 8 µM;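 active means inhibition of at least 50% at 8 µM in the primary screen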
697 NFkB inh – lowers PMA/ionomycin-induced NF-kB signal in 697 B cells. 697 B-cell NF-kB luciferase reporter, 16 h. hit rate 0.33% among 330,000. inhibition, % at 4 µM; in the data active means inhibition above about 35%
Active calls of the source: *.

O=C(NCCc1ccc(O)c(O)c1)C1COc2ccccc2O1 (stereo not given) was read as NTR1 agonist 3, Jurkat NFkB inh -2, Beta cell apopt -6, Bfl-1 A1 inh 0, Mdm2 MdmX PPI 11 and 697 NFkB inh -6.
For O=C(Nc1cccnc1)C1(F)C(F)(F)C(F)(F)C(F)(F)C(F)(F)C1(F)F the results were NTR1 agonist 0, Jurkat NFkB inh -1, Beta cell apopt 110*, Bfl-1 A1 inh 0, Mdm2 MdmX PPI 4 and 697 NFkB inh -128.
For CC1=C(CC(=O)c2ccc(Cl)cc2)C(=O)c2ccccc2C1=O the results were NTR1 agonist 6, Jurkat NFkB inh -53, Beta cell apopt 99*, Bfl-1 A1 inh -1, Mdm2 MdmX PPI -3 and 697 NFkB inh -63.
Screening COc1ccccc1N1CCN(c2ncc(C(=O)N3CCN(c4cccc(Cl)c4)CC3)c3ccccc23)CC1 returned NTR1 agonist 7, Jurkat NFkB inh 29, Beta cell apopt 89*, Bfl-1 A1 inh 0, Mdm2 MdmX PPI 33 and 697 NFkB inh -23.
`COc1ccc(-c2c(-c3ccc4c(c3)OCO4)noc2C)cn1` gave NTR1 agonist 2, Jurkat NFkB inh -2, Beta cell apopt 4, Bfl-1 A1 inh 0, Mdm2 MdmX PPI 33 and 697 NFkB inh -3.
Screening O=C(CCNS(=O)(=O)c1ccc(F)c(Cl)c1)NCc1ccccc1F returned NTR1 agonist 3, Jurkat NFkB inh -117, Beta cell apopt -1, Bfl-1 A1 inh -1, Mdm2 MdmX PPI -2 and 697 NFkB inh -16.
Screening O=C(Nc1ccc(C(=O)Nc2ccccc2Cl)cc1)c1cccnc1 returned NTR1 agonist -1, Jurkat NFkB inh -4, Beta cell apopt 99*, Bfl-1 A1 inh -1, Mdm2 MdmX PPI -9 and 697 NFkB inh -15.
Cc1ccc(C)c(S(=O)(=O)Nc2ccc(O)c3ccccc23)c1 was read as NTR1 agonist 0, Jurkat NFkB inh -8, Beta cell apopt 99*, Bfl-1 A1 inh 1, Mdm2 MdmX PPI 19 and 697 NFkB inh -2.
For Cn1cc(/C=C/c2cc[n+](C)cc2)c2cc(Cl)ccc21 the results were Beta cell apopt 95* and Bfl-1 A1 inh -1.
Screening CCC(NC(=O)c1cncc(Br)c1)c1ccccc1 (stereo not given) returned NTR1 agonist 1, Jurkat NFkB inh -5, Beta cell apopt -3, Bfl-1 A1 inh 0, Mdm2 MdmX PPI -11 and 697 NFkB inh 14.
For O=S(=O)(c1ccc(NC(=S)NCc2cccnc2)cc1)N1CCCCC1 the results were NTR1 agonist 0, Jurkat NFkB inh 19, Beta cell apopt 126*, Bfl-1 A1 inh 0, Mdm2 MdmX PPI 6 and 697 NFkB inh 13.
For Cc1sc2ncnc(N3CCN(S(=O)(=O)c4ccc(C(C)(C)C)cc4)CC3)c2c1C the results were NTR1 agonist 4, Jurkat NFkB inh -4, Beta cell apopt 124*, Bfl-1 A1 inh inconclusive, Mdm2 MdmX PPI 33 and 697 NFkB inh 0.
For CC(=O)c1ccc(NC(=O)CSc2ccc(-c3sc(C)nc3C)nn2)cc1 the results were NTR1 agonist 3, Jurkat NFkB inh 8, Beta cell apopt -4, Bfl-1 A1 inh 0, Mdm2 MdmX PPI 23 and 697 NFkB inh -6.
Screening Cc1ccc(-c2cn(-c3ccc(SC(F)F)cc3)c3[n+]2CCC3)cc1 returned NTR1 agonist 1, Jurkat NFkB inh 19, Beta cell apopt 82*, Bfl-1 A1 inh 1, Mdm2 MdmX PPI 47 and 697 NFkB inh -27.
`O=C(N/N=C/c1sc2ccccc2c1O)c1cccc2ccccc12` gave Beta cell apopt 97* and Bfl-1 A1 inh 0.
Screening O=S(=O)(Nc1ccc(O)c(Sc2nc3ccccc3s2)c1)c1ccc(F)cc1 returned NTR1 agonist 1, Jurkat NFkB inh -4, Beta cell apopt -8, Bfl-1 A1 inh 1, Mdm2 MdmX PPI 13 and 697 NFkB inh -27.
For COC(=O)[C@@]12CCCN1[C@H](c1ccc(-c3ccc(Cl)c(Cl)c3)cc1)[C@H]1C(=O)N(C)C(=O)[C@H]12 the results were NTR1 agonist 3, Jurkat NFkB inh 3, Beta cell apopt 1, Bfl-1 A1 inh -1, Mdm2 MdmX PPI 31 and 697 NFkB inh -11.
`c1ccc(CN2CCN(c3nc(NCc4ccco4)c4ccccc4n3)CC2)cc1` gave NTR1 agonist 44*, Jurkat NFkB inh 3, Beta cell apopt 14, Bfl-1 A1 inh -1, Mdm2 MdmX PPI 36 and 697 NFkB inh -48.
For CCC(=O)NC(c1cc(Cl)c2ccccc2c1O)C(C)C (stereo not given) the results were NTR1 agonist 0, Jurkat NFkB inh 1, Beta cell apopt -12, Bfl-1 A1 inh 0, Mdm2 MdmX PPI -2 and 697 NFkB inh 4.
